Screening results: PubChem BioAssay, Broad Institute
This is one part of a sample in which hits are shown more often than they occur.
ID4 SMM – binders of human ID4 protein, primary screen, biochemical, small molecule microarray, single point. DNA-binding protein inhibitor ID-4 (Homo sapiens), P47928. Flag-ID4 binding, fluorescence F/B. calls only. hit rate 1.2% among 31,000. AID 624137, 2012; call rule not given here;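 also: a binder raises fluorescence above local background on the spot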
STK33 kin inh – STK33 kinase inhibitors, primary screen, biochemical, luminescence, ADP-Glo, MBP substrate; Serine/threonine-protein kinase 33 (Homo sapiens), Q9BYT3; inhibition, % at 12.5 µM; hit rate 0.44% among 27,000; in the data active = inhibition above about 20%; inconclusive = no clear call, values can overlap the other calls
Target sequence (Q9BYT3 whole entry, looked up): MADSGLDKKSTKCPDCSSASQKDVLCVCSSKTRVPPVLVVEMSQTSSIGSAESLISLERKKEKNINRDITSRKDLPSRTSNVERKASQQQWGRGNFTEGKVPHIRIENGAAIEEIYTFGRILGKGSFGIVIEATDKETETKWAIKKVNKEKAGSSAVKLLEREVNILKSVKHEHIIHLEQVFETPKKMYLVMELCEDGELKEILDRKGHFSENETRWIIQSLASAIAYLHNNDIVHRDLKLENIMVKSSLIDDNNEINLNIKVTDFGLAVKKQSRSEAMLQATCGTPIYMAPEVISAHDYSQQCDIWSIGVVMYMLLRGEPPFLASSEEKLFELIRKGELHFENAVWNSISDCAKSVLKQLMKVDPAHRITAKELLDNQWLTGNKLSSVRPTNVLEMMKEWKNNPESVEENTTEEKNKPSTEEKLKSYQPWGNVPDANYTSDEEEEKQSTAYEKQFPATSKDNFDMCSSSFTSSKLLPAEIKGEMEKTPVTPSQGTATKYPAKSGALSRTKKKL
Each line names hits and unclear results; the compound was inactive in the other large screens.

NC(=O)C1CCN(C(=O)CSc2nc(-c3ccccc3)cc(=O)[nH]2)CC1	none
C[C@@H]1CN([C@@H](C)CO)C(=O)c2cc(C#CCc3ccccc3)cnc2O[C@@H]1CN(C)Cc1cccnc1	none (no result: STK33 kin inh)
C[C@@H]1CN([C@H](C)CO)C(=O)c2cc(C#CCN(C)C)cnc2O[C@H]1CN(C)C(=O)c1cccnc1	ID4 SMM active (no result: STK33 kin inh)
CCC(=O)N1C(CC(=O)Nc2ccc(F)cc2)C(=O)NC2CCCCC21 (configuration not stated)	none (no result: ID4 SMM)
C[C@H](CO)N1C[C@H](C)[C@@H](CN(C)Cc2ccccc2)Oc2ccc(NS(C)(=O)=O)cc2C1=O	ID4 SMM active (no result: STK33 kin inh)
C[C@H]1CN([C@@H](C)CO)C(=O)c2cc(C#Cc3ccccn3)cnc2O[C@H]1CN(C)Cc1ccccc1	none (no result: STK33 kin inh)
CCCCC/C=C\C/C=C\C/C=C\CCCCCCC(=O)O	ID4 SMM active (no result: STK33 kin inh)
Cc1ccc(S(=O)(=O)Nc2c(C)[nH]c(=O)[nH]c2=O)cc1C	ID4 SMM active
COc1ccc(C(=O)NCC(=O)Nc2cc(OC)ccc2OC)cc1	ID4 SMM active
Cn1c(=O)n(C)c2cc(CNCc3cccnc3)ccc21	none
O=C1C(=O)N(CCCn2ccnc2)C(c2ccccc2)C1C(=O)c1cccs1 (configuration not stated)	none
N#Cc1c(NC(=O)Cn2c(=O)oc3ccccc32)oc(-c2ccccc2)c1-c1ccccc1	ID4 SMM active
Cc1ccc(-c2cnc3c(c2)C(=O)N([C@@H](C)CO)C[C@H](C)[C@@H](CN(C)C)O3)cc1	none (no result: STK33 kin inh)
CC(=O)c1cccc(NC(=O)C2CCCN(S(=O)(=O)c3ccccc3)C2)c1 (configuration not stated)	ID4 SMM active
C[C@@H]1CCCCO[C@H](CN(C)S(=O)(=O)c2cn(C)cn2)[C@@H](C)CN([C@H](C)CO)C(=O)c2cc(NS(C)(=O)=O)ccc2O1	none
C[C@@H]1CN([C@@H](C)CO)C(=O)c2cccc(NC(=O)c3ccc(-c4nccs4)cc3)c2O[C@H]1CN(C)S(=O)(=O)c1cn(C)cn1	none (no result: STK33 kin inh)
CSc1cccc(NC(=O)CNS(=O)(=O)c2ccc(F)cc2)c1	none
C[C@@H]1CN([C@H](C)CO)C(=O)c2cc(-c3ccc(C#N)cc3)cnc2O[C@H]1CN(C)Cc1ccncc1	ID4 SMM active (no result: STK33 kin inh)
O=S(=O)(NC[C@@H]1CCCN(Cc2ccc(OCCO)cc2)C1)c1cccc2cccnc12	none (no result: ID4 SMM)
CCCCC/C=C\C/C=C\CCCCCCCC(=O)O	none (no result: ID4 SMM)
CNc1nc(Oc2ccc(=O)[nH]n2)nc(N2CCOCC2)n1	none
O=C(COc1ccccc1[N+](=O)[O-])Nc1cc(-c2nc3ccccc3s2)c(Cl)cc1Cl	none
CC(C)NC(=O)Nc1ccc2c(c1)C(=O)N([C@@H](C)CO)C[C@@H](C)[C@@H](CN(C)C(=O)NC(C)C)O2	none (no result: ID4 SMM)
Cc1ccc(S(=O)(=O)N2CCCC(C(=O)Nc3ccc4c(c3)OCCO4)C2)cc1 (configuration not stated)	none
COc1cccc(C#Cc2ccc3c(c2)O[C@@H](CN(C)C)[C@@H](C)CN([C@H](C)CO)S3(=O)=O)c1	none (no result: STK33 kin inh)
Cc1cc(C)c(S(=O)(=O)N(C)CC(=O)N2CCC(C(N)=O)CC2)c(C)c1	none
CCOc1ccc(NC(=O)Cn2cnc3sc(C(N)=O)c(C)c3c2=O)cc1	none
CCN1CCN(c2oc(COc3ccccc3C)nc2C#N)CC1	none (no result: STK33 kin inh)
CSc1ccccc1NC(=O)Cn1ccc([N+](=O)[O-])n1	none
C[C@H](CO)N1C[C@H](C)[C@H](CN(C)CC2CC2)OCc2cn(nn2)CCCC1=O	none
COc1cccc(NC(=O)N(C)C[C@@H]2OCc3ccccc3-c3c(n(C)c4ccccc34)C(=O)N([C@H](C)CO)C[C@@H]2C)c1	none (no result: STK33 kin inh)
COc1ccc(S(=O)(=O)N(C)CC(=O)Nc2cccc(SC)c2)cc1C	none
COc1cccc(NC(=O)CC2C(=O)NC3CCCCC3N2C(=O)c2ccccc2)c1 (configuration not stated)	ID4 SMM active
COc1cc(Cl)c(C)cc1NC(=O)CSC1=C(C#N)C(c2ccccc2F)CC(=O)N1 (configuration not stated)	none
CCCN(C)C[C@H]1OCc2cn(nn2)CCCC(=O)N([C@H](C)CO)C[C@H]1C	ID4 SMM active (no result: STK33 kin inh)
O=C(C[C@H]1CC[C@@H](NC(=O)CC2CC2)[C@H](CO)O1)NCc1ccc(Cl)cc1	none (no result: STK33 kin inh)
COc1ccc(CN(C)C[C@@H]2Oc3ccc(NC(=O)C4CC4)cc3CC(=O)N([C@@H](C)CO)C[C@H]2C)cc1	none (no result: STK33 kin inh)
CCCN(C)C[C@@H]1Oc2ncc(-c3cccc(C(=O)N(C)C)c3)cc2C(=O)N([C@@H](C)CO)C[C@H]1C	ID4 SMM active (no result: STK33 kin inh)
C[C@H](CO)N1C[C@H](C)[C@@H](CN(C)C(=O)Nc2ccccc2)Oc2ccc(NS(C)(=O)=O)cc2C1=O	ID4 SMM active (no result: STK33 kin inh)
Cc1cc(Br)c(NC(=O)CSc2nnc(-c3ccccc3)o2)cc1C	none
C[C@H]1CN([C@@H](C)CO)C(=O)c2cc(-c3ccncc3)cnc2O[C@@H]1CN(C)C	ID4 SMM active (no result: STK33 kin inh)
O=S(=O)(N[C@@H]1CCCN(Cc2ccc(OCCO)cc2)C1)c1ccc2ccccc2c1	none (no result: STK33 kin inh)
CCN(CC(=O)O)S(=O)(=O)c1ccc(C)cc1	none
CC(=O)Nc1nonc1-c1nc2ccccc2n1Cc1cccc2ccccc12	none
CCCN(C)C[C@H]1Oc2ncc(-c3cccc(C(=O)N(C)C)c3)cc2C(=O)N([C@H](C)CO)C[C@H]1C	none (no result: STK33 kin inh)
C[C@@H]1CN([C@@H](C)CO)C(=O)c2cc(-c3cccc(C(=O)N(C)C)c3)cnc2O[C@@H]1CN(C)C	none (no result: STK33 kin inh)
CSc1ccc(C2C(C(=O)c3sc(C)nc3C)C(=O)C(=O)N2Cc2cccnc2)cc1 (configuration not stated)	ID4 SMM active
O=C(CN1C(=O)c2ccccc2C1=O)Nc1ccc(NC(=O)c2ccccc2F)cc1	none
CN(C)CC(=O)Nc1ccc2c(c1)[C@@H]1C[C@H](CC(=O)NCCc3ccccc3)O[C@@H](CO)[C@@H]1O2	none (no result: STK33 kin inh)
CC(C)C#Cc1cnc2c(c1)C(=O)N([C@H](C)CO)C[C@H](C)[C@@H](CN(C)C(=O)CCN1CCCCC1)O2	none (no result: STK33 kin inh)
CC(C)(CSc1nnc(Nc2ccccc2)s1)NS(=O)(=O)c1ccc(Cl)cc1	none
CC1Oc2c3c(c4c(-c5ccccc5)cc(=O)oc4c2C(=O)C1C)OC(C)(C)C=C3 (configuration not stated)	none (no result: ID4 SMM)
O=S(=O)(N[C@@H]1CCCN(Cc2ccc(OCCO)cc2)C1)c1cccc(F)c1	ID4 SMM active
Cc1ccc(Nc2nc(Oc3ccc(=O)[nH]n3)nc(N3CCOCC3)n2)cc1	ID4 SMM active
C[C@@H]1O[C@@H](O[C@H]2[C@H](O)[C@@H](O[C@@H]3O[C@H](CO)[C@@H](O)[C@H](O[C@@H]4O[C@H](CO)[C@@H](O)[C@H](O)[C@H]4O)[C@H]3O)[C@H](O[C@H]3CC[C@@]4(C)C(=CC[C@@H]5C4CC[C@@]4(C)C5C[C@@H]5O[C@]6(CC[C@@](C)(CO[C@@H]7O[C@H](CO)[C@@H](O)[C@H](O)[C@H]7O)O6)[C@@H](C)[C@@H]54)C3)O[C@@H]2CO)[C@H](O)[C@H](O)[C@H]1O (some centres not stated)	none (no result: ID4 SMM)
COc1ccc(OC)c(NC(=O)CNC(=O)c2ccc(C(C)(C)C)cc2)c1	none
